In PubChem BioAssay AID504333 (National Center for Advancing Translational Sciences (NCATS), 2011):
Among all 360,000 compounds or so, about 16,000 (4.4%) were called active. A call without a number means that no potency is given here. Inconclusive results (about 9%) are left out. Calls come from the whole dose curve; as a rule, active = well fitted inhibition curve with a large enough effect; inconclusive = small, poorly fitted or top-dose-only effect; inactive = no such curve, though single readings can be large or run the other way. The sample as a whole holds a higher share of actives than the screen did.

target: Bromodomain adjacent to zinc finger domain protein 2B (Homo sapiens) (UniProt Q9UIF8); assay: qHTS Assay for Inhibitors of BAZ2B; details: AlphaScreen BAZ2B-H3K14Ac peptide displacement; series mostly up to 114 µM; note: nearly all actives have a fitted effect of over 60% in size
In short: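 AlphaScreen displacement of biotin-H3(5-23)K14Ac peptide (50 nM final) from BAZ2B (50 nM final) in PBS pH 7.4, 0.01% Tween-20; complex preformed 30 min RT, then compounds (top 110 uM) 30 min RT, beads 20 min dark.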
Potency is the fitted concentration of half-maximal effect.

Chain of Bromodomain adjacent to zinc finger domain protein 2B (Homo sapiens) (Q9UIF8 whole entry, looked up, the tested form may be a part): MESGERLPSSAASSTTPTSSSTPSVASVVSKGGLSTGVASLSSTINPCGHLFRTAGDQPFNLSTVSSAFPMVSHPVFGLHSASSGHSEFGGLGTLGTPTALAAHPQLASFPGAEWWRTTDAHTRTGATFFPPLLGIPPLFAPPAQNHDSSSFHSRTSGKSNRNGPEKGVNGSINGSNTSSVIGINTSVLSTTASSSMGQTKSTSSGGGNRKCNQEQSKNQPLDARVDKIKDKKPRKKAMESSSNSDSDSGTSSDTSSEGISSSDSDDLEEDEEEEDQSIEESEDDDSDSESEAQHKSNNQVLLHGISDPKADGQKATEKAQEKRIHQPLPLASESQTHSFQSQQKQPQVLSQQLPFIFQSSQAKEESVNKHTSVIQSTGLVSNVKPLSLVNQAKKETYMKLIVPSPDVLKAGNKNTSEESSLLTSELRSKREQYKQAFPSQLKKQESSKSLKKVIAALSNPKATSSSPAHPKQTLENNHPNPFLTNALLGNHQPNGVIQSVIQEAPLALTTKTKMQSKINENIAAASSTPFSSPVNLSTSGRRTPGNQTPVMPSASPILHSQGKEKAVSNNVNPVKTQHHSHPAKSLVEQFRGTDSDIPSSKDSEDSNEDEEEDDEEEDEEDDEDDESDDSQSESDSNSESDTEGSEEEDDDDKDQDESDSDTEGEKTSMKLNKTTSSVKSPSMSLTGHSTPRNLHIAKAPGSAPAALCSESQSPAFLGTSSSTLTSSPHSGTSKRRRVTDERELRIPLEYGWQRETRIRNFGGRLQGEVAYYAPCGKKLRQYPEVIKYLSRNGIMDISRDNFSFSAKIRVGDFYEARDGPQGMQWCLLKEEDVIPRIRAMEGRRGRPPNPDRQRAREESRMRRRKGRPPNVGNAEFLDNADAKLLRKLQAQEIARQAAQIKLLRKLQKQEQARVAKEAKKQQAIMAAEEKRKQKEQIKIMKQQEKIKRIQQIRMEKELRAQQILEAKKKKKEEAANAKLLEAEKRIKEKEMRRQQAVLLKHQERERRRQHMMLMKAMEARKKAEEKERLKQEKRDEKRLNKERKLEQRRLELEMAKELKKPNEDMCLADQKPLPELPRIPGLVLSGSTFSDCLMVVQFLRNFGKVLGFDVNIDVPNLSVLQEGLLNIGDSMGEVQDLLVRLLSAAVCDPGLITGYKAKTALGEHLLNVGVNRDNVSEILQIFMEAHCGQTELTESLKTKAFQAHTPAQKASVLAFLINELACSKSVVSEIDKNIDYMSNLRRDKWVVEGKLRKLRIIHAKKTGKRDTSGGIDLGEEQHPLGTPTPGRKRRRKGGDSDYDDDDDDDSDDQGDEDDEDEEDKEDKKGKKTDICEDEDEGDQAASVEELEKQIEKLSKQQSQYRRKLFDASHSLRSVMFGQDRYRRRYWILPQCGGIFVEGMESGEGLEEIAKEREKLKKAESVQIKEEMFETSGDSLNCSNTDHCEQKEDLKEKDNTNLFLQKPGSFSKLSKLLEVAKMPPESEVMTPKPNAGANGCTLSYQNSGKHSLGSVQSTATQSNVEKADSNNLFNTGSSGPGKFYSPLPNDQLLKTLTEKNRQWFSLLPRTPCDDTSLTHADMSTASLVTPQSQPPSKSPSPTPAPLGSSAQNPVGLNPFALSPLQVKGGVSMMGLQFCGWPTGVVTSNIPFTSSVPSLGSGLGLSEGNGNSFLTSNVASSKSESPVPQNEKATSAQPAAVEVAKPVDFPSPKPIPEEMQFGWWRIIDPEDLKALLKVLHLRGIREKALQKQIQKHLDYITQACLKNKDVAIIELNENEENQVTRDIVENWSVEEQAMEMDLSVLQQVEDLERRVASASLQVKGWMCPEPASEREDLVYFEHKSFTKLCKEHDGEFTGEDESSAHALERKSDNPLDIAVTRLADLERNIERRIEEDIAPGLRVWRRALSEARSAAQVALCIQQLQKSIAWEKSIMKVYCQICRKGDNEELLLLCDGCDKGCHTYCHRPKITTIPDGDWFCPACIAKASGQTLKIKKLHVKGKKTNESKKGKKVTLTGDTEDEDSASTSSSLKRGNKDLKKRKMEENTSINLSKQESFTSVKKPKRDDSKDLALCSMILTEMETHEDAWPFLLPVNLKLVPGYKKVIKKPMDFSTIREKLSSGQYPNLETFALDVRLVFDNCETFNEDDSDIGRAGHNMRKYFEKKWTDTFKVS

Compound | Potency | activity change, negative = inhibition
COc1ccc(-c2onc(C)c2C)cc1S(=O)(=O)NCc1cccs1 | inactive | 
Cc1csc(NC(=O)C2=COCCO2)n1 | inactive | 
CCOC(=O)Cn1c(=O)n(C2CCCCC2)c2nc(-c3cccc(OC)c3)nc(C(N)=O)c21 | inactive | 
CCN(CC)C(=O)N(CC)Cc1ccccc1 | inactive | 
CCCCN1C(=O)/C(=C2/Sc3ccc(Cl)cc3N2CC)SC1=S | inactive | 
O=C(Cc1ccc([N+](=O)[O-])cc1)N/N=C/c1ccco1 | inactive | 
Cc1[nH]c2c(C(=O)N3CCCC(CCC(=O)NCc4ccccc4F)C3)cccc2c1C (stereo not given) | 70.8 µM (active) | 
COc1ccc(OC)c(Nc2nc(-c3ccc(O)c(O)c3)cs2)c1 | 50.1 µM (active) | 
Cc1ccc(Nc2c(-c3ccc(Cl)cc3)nc3sccn23)c(C)c1 | 28.2 µM (active) | 
O=C(O)c1ccc(/C=N/NC(=O)c2ccc(Br)cc2)cc1 | inactive | 
Cc1cccc(N2CCN(C(=O)c3cc4c(=O)oc5ccccc5c4s3)CC2C)c1 (stereo not given) | inactive | 
COc1cccc(CNC(=O)c2ccc3c(c2)sc2nc(-c4cccc(OC)c4)cn23)c1 | inactive | 
Cc1nn(-c2ccc([N+](=O)[O-])cc2)c(N)c1-c1ccccc1 | 70.8 µM (active) | 
CN(NS(=O)(=O)c1cccs1)c1ncc(C(F)(F)F)cc1Cl | 56.2 µM (active) | 
Cc1nnc(N/N=C/C2CC=CCC2)[nH]c1=O (stereo not given) | inactive | 
COc1cccc(NC(=O)CSC2=Nc3ccccc3C3=NC(CC(=O)NC4CCCCC4)C(=O)N23)c1 (stereo not given) | inactive | 
CC[C@@H](C)[C@@H](C(=O)N1CCN(C(=O)OC(C)(C)C)CC1)n1cc(CCC(=O)O)nn1 | inactive | 
O=C(CCCN1C(=O)/C(=C\c2ccco2)SC1=S)Nc1cccc2ccccc12 | 44.7 µM (active) | 
Cc1nnc(C)n1-c1ccc(C(=O)Nc2cccc(Br)c2)cc1 | inactive | 
O=C(NCCc1c[nH]c2ccccc12)c1cccc(Br)c1 | inactive | 
N#Cc1ccsc1NC(=O)CN1CCN(S(=O)(=O)c2cc(Cl)ccc2Cl)CC1 | inactive | 
Cc1cccc(-n2ncc(C(=O)N3CCN(c4ccc(Cl)cc4)CC3)c2C2CCN(C(=O)OC(C)(C)C)CC2)c1 | inactive | 

Compound | Potency | activity change, negative = inhibition
CCOc1ccc(C2C(=O)N(C3CCCCC3)CC(=O)N2CCC2=CCCCC2)cc1OC (stereo not given) | inactive | 
Cc1cc(C)nc(N/N=C/c2c(C)oc3ccccc23)n1 | inactive | 
CCN1CCN(C(=O)CSc2ccc(C)cc2)CC1 | inactive | 
N#Cc1ccc(OCc2nnc(-c3ccc([N+](=O)[O-])cc3)o2)cc1 | inactive | 
CSc1ccccc1-c1nnc(NC(=O)c2ccc3c(c2)OCCO3)o1 | inactive | 
C/C=C(/C)C(=O)Nc1cccc(C2=NOC3(C2)C[C@@H](C(N)=O)N(C(=O)C2(C)CC2)C3)c1 (stereo not given in full) | inactive | 
CCOC(=O)N1CCN(C(=O)CSc2nc(=O)n3cccc(C)c3n2)CC1 | inactive | 
CCN(CC)CCNc1ncnc2c1cnn2-c1cc(Cl)ccc1C | inactive | 
Cn1c(=O)c(=O)n(C)c2cc(NC(=O)c3ccccc3Br)ccc21 | inactive | 
COc1cccc(NC(=O)CN2C(=O)c3ccccc3Sc3ncccc32)c1 | inactive | 
CCCOc1ccc(/C(O)=C2/C(=O)C(=O)N(CCN(C)C)C2c2ccc(OC)c(OC)c2)cc1 (stereo not given) | 79.4 µM (active) | 
Cc1ccccc1Nc1c(-c2ccccc2)nc2ncccn12 | inactive | 
CCCCOc1ccc(CNC(=O)c2ccc3c(c2)N(C)C(=O)C2CCCCN32)cc1 (stereo not given) | inactive | 
Cc1n[nH]c(=O)n1-c1ccc(Oc2ccccc2)cc1 | inactive | 
Cc1ccccc1-c1nc(SCC(=O)N(C)c2ccccc2)c2c(=O)n(C)c(=O)n(C)c2n1 | inactive | 
O=C(NCCCc1ccccc1)C(=O)c1c[nH]c2ccccc12 | inactive | 
CCOc1cc(/C=C2\SC(N3CCCCC3)=NC2=O)ccc1O | inactive | 
CCC(=O)Nc1c(C(=O)N2CCN(c3ccc(F)cc3)CC2)oc2ccccc12 | inactive | 
COc1ccc(NC(=O)c2ccc3oc(=O)c(S(=O)(=O)c4ccc(F)cc4)cc3c2)c(OC)c1 | inactive | 
CCc1nnc(NC(=O)CSc2nnc(Cc3ccccc3)n2-c2ccc(OC)cc2)s1 | inactive | 
COc1cc(CN(CC2CCCO2)C(=O)c2ccccc2F)cc(OC)c1OC (stereo not given) | inactive | 
Nc1cc(N)nc(SCc2ccc(Cl)cc2)n1 | inactive | 

Compound | Potency | activity change, negative = inhibition
CCOc1ccccc1N(CC)C(=O)c1cc2ccc3cccnc3c2[nH]1 |  | -0.472% [at 57.1 µM] (inactive)
NC(=O)CSc1nc2c(oc3ccccc32)c(=O)n1Cc1ccccc1 | inactive | 
CS(=O)(=O)C1=NN2C(=N)/C(=C\c3ccc(OCCOc4ccccc4)cc3)C(=O)N=C2S1 | 50.1 µM (active) | 
Clc1ccc(N/N=C/c2cccs2)nn1 | 50.1 µM (active) | 
CCCCCn1c(=O)[nH]c2cc(C(=O)Nc3cc(C)cc(C)c3)ccc2c1=O | inactive | 
CCN1CCN(CCCCOc2ccccc2F)CC1 | 50.1 µM (active) | 
N#Cc1c2c(c(-c3ccccc3)[nH]c1=O)CCCC2 | inactive | 
COC(=O)c1cnc(Nc2cc(C)ccc2OC)c2ccccc12 | inactive | 
CC(=O)N1C(=O)/C(=C2\SC(=S)N(NC(=O)c3ccc(O)cc3)C2=O)c2ccccc21 | 39.8 µM (active) | 
CCn1c(-c2cc(OC)ccc2OC)csc1=Nc1c(C)n(C)n(-c2ccccc2)c1=O | inactive | 
CCC(=O)Nc1ccccc1-c1nc2ccccc2n(CC(=O)Nc2ccc(C)c(C)c2)c1=O | inactive | 
CCOC(=O)C1CCN(C(=O)/C=C/c2cc(OC)c(OC)c(OC)c2)CC1 | inactive | 
COc1cccc(C(=O)Nc2ccc(N3CCCC3)cc2)c1 | 31.6 µM (active) | 
CCN(CC)CCC(c1cc(OC)c(OC)c(OC)c1)c1c(OC)cc(OC)c2c(-c3ccccc3)cc(=O)oc12 (stereo not given) | inactive | 
O=C(O)CCC(=O)N(Cc1ccccc1)Cc1ccccc1 | inactive | 
O=C(NNC(=O)c1cc2c(s1)CCCC2)c1ccccc1 | inactive | 
O=C(N/N=C/c1c[nH]c2ccccc12)c1cc2ccccc2o1 | inactive | 
COC(=O)c1cc(NC(=O)CN2CCN(C(C)=O)CC2)cc(C(=O)OC)c1 | inactive | 
CC1CCCC(C)N1C(=O)CN1CCN(c2nc(-c3ccc(F)cc3)cs2)CC1 (stereo not given) | 70.8 µM (active) | 
COc1ccc(CNC(=O)Cn2nnc(-c3ccccc3F)n2)cc1 | inactive | 
Cc1nn2c(=O)cc(COC(=O)c3cccc(NC(=O)COc4ccccc4Cl)c3)nc2s1 | inactive | 
